Measured values taken from PubChem BioAssay AID504339 (National Center for Advancing Translational Sciences (NCATS), 2011).
Screen size: about 390,000 compounds; about 17,000 (4.4%) were called active. About 8% were inconclusive and are not listed. The call rests on the fitted dose curve; in most records, active means well fitted inhibition curve with a large enough effect; inconclusive means small, poorly fitted or top-dose-only effect; inactive means no such curve, though single readings can be large or run the other way. What follows is part of a selection rich in actives, with near analogues and random picks from the rest. A call without a number means that no potency is given here.

Target: Lysine-specific demethylase 4A (Homo sapiens) (UniProt O75164)
Sequence (O75164 whole entry, looked up, the tested form may be a part): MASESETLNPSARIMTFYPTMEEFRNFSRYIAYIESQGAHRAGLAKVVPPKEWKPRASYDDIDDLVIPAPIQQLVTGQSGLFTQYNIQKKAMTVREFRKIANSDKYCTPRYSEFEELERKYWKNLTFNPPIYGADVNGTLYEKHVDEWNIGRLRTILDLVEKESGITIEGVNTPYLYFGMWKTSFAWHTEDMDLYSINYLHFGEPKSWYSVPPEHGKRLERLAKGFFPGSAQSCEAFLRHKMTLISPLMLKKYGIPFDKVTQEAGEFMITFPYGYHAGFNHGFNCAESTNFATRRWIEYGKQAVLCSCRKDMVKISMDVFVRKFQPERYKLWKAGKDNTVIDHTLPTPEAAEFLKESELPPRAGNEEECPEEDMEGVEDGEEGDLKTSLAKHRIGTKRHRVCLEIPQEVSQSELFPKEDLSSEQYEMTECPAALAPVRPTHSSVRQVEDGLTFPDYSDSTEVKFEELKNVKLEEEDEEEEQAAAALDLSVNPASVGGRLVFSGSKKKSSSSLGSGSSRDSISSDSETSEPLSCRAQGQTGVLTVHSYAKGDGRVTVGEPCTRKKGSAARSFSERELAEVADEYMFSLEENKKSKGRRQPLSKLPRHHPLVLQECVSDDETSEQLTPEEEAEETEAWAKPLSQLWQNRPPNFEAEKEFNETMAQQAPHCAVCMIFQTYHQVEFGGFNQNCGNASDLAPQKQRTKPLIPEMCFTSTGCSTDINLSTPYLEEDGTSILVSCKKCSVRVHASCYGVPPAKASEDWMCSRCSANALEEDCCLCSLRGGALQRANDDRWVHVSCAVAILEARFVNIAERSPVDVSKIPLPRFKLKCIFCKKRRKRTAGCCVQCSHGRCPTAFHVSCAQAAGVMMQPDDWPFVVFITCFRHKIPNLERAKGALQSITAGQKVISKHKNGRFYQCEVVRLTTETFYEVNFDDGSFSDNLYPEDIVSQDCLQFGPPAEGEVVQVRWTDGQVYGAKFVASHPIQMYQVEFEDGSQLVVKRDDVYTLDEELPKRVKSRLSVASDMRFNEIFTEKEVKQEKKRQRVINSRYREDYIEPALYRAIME
Test: qHTS Assay for Inhibitors of JMJD2A-Tudor Domain; further: nearly all actives have a fitted effect of over 50% in size
Details: AlphaScreen JMJD2A-Tudor / H3K4me3 peptide binding; series mostly up to 114 µM
Potency means the concentration at half of the fitted maximal effect.

Row | SMILES | Potency
1 | COc1ccc(NC(=O)Cn2c(=O)n(Cc3ccc(C(=O)NCc4ccccc4Cl)cc3)c(=O)c3ccccc32)cc1 | inactive
2 | CCN(c1ncnc2c1cnn2-c1ccc(C)cc1)C1CCCCC1 | inactive
3 | S=c1[nH]nc(-c2ccco2)n1/N=C/c1ccccc1 | 3.55 µM (active)
4 | C/C(=N\Nc1ccc(Cl)nn1)c1ccccc1O | inactive
5 | COc1ccc(CSc2nnnn2-c2ccc(C(=O)O)cc2)cc1 | inactive
6 | Cc1ccc2cccc(O)c2[n+]1[O-] | 10 µM (active)
7 | C=CCn1c(SCC(=O)NC23CC4CC(CC(C4)C2)C3)nc(O)cc1=O | inactive
8 | CC(=O)c1nn(-c2ccc(OC(F)(F)F)cc2)nc1Nc1ccccc1 | inactive
9 | C#CCOCCOCCOCCNc1nc(N2CCN(C(=O)[C@H](CCCCN)n3cc([C@@H](N)C(C)CC)nn3)CC2)nc(N2CCN(C(=O)[C@H](Cc3ccc(O)cc3)n3cc([C@@H](N)C(C)CC)nn3)CC2)n1 (some centres undefined) | 44.7 µM (active)
10 | CCCNc1ncnc2c1c(-c1ccccc1)cn2-c1ccc(OCC)cc1 | inactive
11 | O=C(c1cc2c(s1)CCC2)N1CCN(c2ccccc2)CC1 | 20 µM (active)
12 | COc1ccc(C2Nc3ccccc3C(=O)N2Cc2ccc(CNC(=O)CO)cc2)cc1COc1ccc(NC(C)=O)cc1 (centres undefined) | 79.4 µM (active)
13 | CCOc1ccc(NC(=O)c2cc(S(=O)(=O)N3CCCC3)c[nH]2)cc1 | inactive
14 | c1ccc(C(=NNc2nc3ccccc3s2)c2ccccn2)cc1 | 31.6 µM (active)
15 | Nn1c(SCC(=O)Nc2nccs2)nnc1-c1ccco1 | inactive
16 | O=C(OCCN1CCOCC1)C1(c2ccccc2)CCCCC1 | inactive
17 | COc1ccc(CNC(=O)COCc2cc(-c3cccs3)on2)cc1OC | inactive
18 | C/C=C(/C)C(=O)Nc1cccc(C2=NOC3(C2)C[C@@H](C(N)=O)N(C(=O)C2(C)CC2)C3)c1 (some centres undefined) | inactive
19 | C#CCOCCOCCOCCNc1nc(N2CCOCC2)nc(N2CCN(C(=O)[C@H](Cc3ccc(O)cc3)n3cc(CCO)nn3)CC2)n1 | inactive
20 | Fc1ccccc1Oc1ncnc2c1oc1ccccc12 | inactive
21 | COc1ccc(/C=N/NC(=O)C2CC2)c(OC)c1OC | inactive
22 | CCOc1ccc(CNC(=O)C2CCCN(S(=O)(=O)N(CC)c3ccc(OCC)cc3)C2)cc1 (centres undefined) | inactive
23 | Cc1ccc(C)c(CNC(=O)c2cc3ccccn3n2)c1 | inactive
24 | CCn1c(SCC(=O)Nc2nccs2)nnc1-c1ccncc1 | inactive
25 | O=C(O)CCC(=O)N(Cc1ccccc1)Cc1ccccc1 | inactive

Row | SMILES | Potency
26 | Cc1ccc(S(=O)(=O)n2nc(-c3ccc(Cl)cc3)nc2NCc2ccccc2)cc1 | inactive
27 | COc1ccc(Nc2cc(C(=O)NCCCN(C)c3ccccc3)c3ccccc3n2)c(OC)c1 | 15.8 µM (active)
28 | COc1ccccc1C(=O)Nc1c(C(=O)N(C)Cc2ccccc2)sc2nc(C)c(Cl)c(C)c12 | inactive
29 | Cc1ccc(/C=N/NC(=O)C2=NNC(c3ccccc3)(c3ccccc3)C2)c(O)c1 | inactive
30 | COc1ccc(Nc2cc(=O)oc3ccccc23)cc1 | inactive
31 | O=c1/c(=C/c2ccc(CNS(=O)(=O)c3ccccc3)o2)sc2n1CCN=2 | inactive
32 | O=C(CCc1nc(CN2CCN(S(=O)(=O)c3ccc(Br)cc3)CC2)no1)N1CCCCC1 | inactive
33 | Cc1ccc(S(=O)(=O)N2CCC(N3CCCCCC3)CC2)cc1 | 0.891 µM (active)
34 | Cc1ccc2[nH]c(C)c(CCNC(=O)NC3CCCCC3)c2c1 | inactive
35 | CC1CC(C)CN(c2oc(-c3ccc(OCc4ccc(Cl)cc4)cc3)nc2C#N)C1 (centres undefined) | inactive
36 | O=S(=O)(Nc1ccc(O)c2ccccc12)c1ccc(OC(F)(F)F)cc1 | 50.1 µM (active)
37 | CC(C)n1c(-c2cccs2)nc2ccccc21 | inactive
38 | Cn1c(SCc2nc3ccccc3s2)nnc1-c1ccc2c(c1)OCO2 | 31.6 µM (active)
39 | Cc1ccc(Oc2c(C(F)(F)F)oc3c(CN4CCCCC4)c(O)ccc3c2=O)cc1 | inactive
40 | CCC1(C)Cc2c(sc3[nH]c(=S)n(Cc4ccccc4)c(=O)c23)CO1 (centres undefined) | inactive
41 | Cc1ccc(C)c(NC(=O)Cn2ccn(-c3ccc(F)cc3)c(=O)c2=O)c1 | inactive
42 | Cn1nnnc1SCCNCc1ccc(Cl)c(Cl)c1 | inactive
43 | C=CCNC(=O)c1ccc2nc(-c3ccco3)c(-c3ccco3)nc2c1 | inactive
44 | Cc1ccc(Cl)cc1NC(=O)Cc1ccc(-n2c(C)nc3cccnc32)cc1 | inactive
45 | FC(F)(F)c1ccc(-n2cn[nH]c2=S)cc1 | 8.91 µM (active)
46 | COc1cc(-c2cc3n(C)c(C)c(CCC(=O)Nc4ccc(F)cc4)c(=O)n3n2)cc(OC)c1OC | inactive
47 | COc1ccc(C(=O)N2CCCCC2C(=O)Nc2ccc(-n3nc(C)cc3C)cc2)o1 (centres undefined) | 15.8 µM (active)
48 | O=C(c1ccc2c(c1)N(Cc1ccccc1)C(=O)c1ccccc1S2(=O)=O)N1CCC(Cc2ccccc2)CC1 | inactive
49 | COc1ccccc1/C=C/c1nc(C#N)c(NC(C)c2ccccc2)o1 (centres undefined) | inactive
50 | Cc1ccc(Cn2c(CNC(=O)Cc3cccc(C)c3)nc3cccnc32)cc1 | inactive

Row | SMILES | Potency
51 | COC(=O)COc1ccc2c(c1C)O/C(=C\c1ccco1)C2=O | inactive
52 | COc1cccc(OC)c1C(=O)Nc1nnc(C(C)C)s1 | inactive
53 | Cc1ccc(NC(=O)C(Cc2ccccc2)NS(=O)(=O)c2ccc3c(c2)oc(=O)n3C)cc1C (centres undefined) | inactive
54 | CCOC(=O)c1ccc(NC(=O)CS(=O)(=O)c2cn(CC)c3ccccc23)cc1 | 79.4 µM (active)
55 | Cc1ccc2oc(=O)c3cnn(CC(=O)N4CCN(c5cccc(Cl)c5)CC4)c3c2c1 | inactive
56 | O=C(CSc1nc(-c2ccccc2)cs1)Nc1cccc([N+](=O)[O-])c1 | inactive
57 | COc1ccc2sc(N(CCCN(C)C)C(=O)c3ccc(S(=O)(=O)N(C)C4CCCCC4)cc3)nc2c1 | 56.2 µM (active)
58 | Cc1ccc(C)c(N2CCN(C(=O)CCc3c(C)nc4c(c3C)c(=O)n(C)c(=O)n4C)CC2)c1 | inactive
59 | COc1ccc(Cl)cc1NC(=O)CCn1c(=O)c2cccn2c2ccccc21 | inactive
60 | CC1CC(C)CN(C/C=C/c2ccccc2[N+](=O)[O-])C1 (centres undefined) | inactive
61 | COc1ccc(NC(=O)N2CCC(Cc3ccccc3)CC2)cc1 | inactive
62 | Cn1c(=O)sc2cc(NS(=O)(=O)c3ccc(C(C)(C)C)cc3)ccc21 | inactive
63 | O=C(c1ccc(CSc2ccccc2)cc1)N1CCCCCC1 | inactive
64 | CN(C)c1ccc(/C=C/C(=O)c2ccc(C(C)(C)C)cc2)cc1[N+](=O)[O-] | 11.2 µM (active)
65 | COc1cc(OC)c2c(c1)OC(=O)CC2c1cc(OC)c(OC)c(OC)c1 (centres undefined) | inactive
66 | CCCCN(C)c1nnc(NC(=O)Nc2ccc(Br)c(C)c2)s1 | inactive
67 | O=[N+]([O-])c1ccc(Oc2ccc(F)cc2Br)c2ccncc12 | 44.7 µM (active)
68 | CCOc1cc(/C=N/NC(=O)c2cccc(S(=O)(=O)N3CCOCC3)c2)ccc1OCC(=O)N(C)C | inactive
69 | Cc1ccccc1CSc1nnc(-c2cccnc2)n1N | inactive
70 | COc1ccc(CNC(=O)CSCc2nc(-c3ccccc3F)oc2C)cc1 | inactive
71 | Oc1ccccc1-c1nc(/C=C/c2ccc(F)cc2)no1 | inactive
72 | Cn1ccc2cc(S(=O)(=O)N3CCCC(C(=O)NCc4ccccc4F)C3)ccc21 (centres undefined) | inactive
73 | Cc1n[nH]c(=O)n1-c1ccc(C(C)C)cc1 | inactive
74 | CCOc1ccc(CCNC(=O)CN(c2ccc(C)cc2)S(=O)(=O)N(C)C)cc1OCC | inactive
75 | CCOc1ccc(C2CC(=O)c3c([nH]c(C(=O)OCc4ccccc4)c3C)C2)cc1 (centres undefined) | inactive

Row | SMILES | Potency
76 | Cc1ccc(S(=O)(=O)NCC(=O)N2CCN(c3ccccn3)CC2)cc1 | inactive
77 | Cc1cc(C)cc(NC(c2nnc(-c3cccc(F)c3)o2)c2ccc(F)cc2Cl)c1 (centres undefined) | inactive
78 | COc1ccc(-c2cc(-c3ccc(F)cc3)nc3c2COc2ccccc2-3)cc1 | inactive
79 | COc1cc(C(=O)N2CCC(c3ccncc3)CC2)cc(OC)c1OC | inactive
80 | COc1ccc(C(=O)CSc2c(C(C)C)cnc3c2c(=O)n(C)c(=O)n3C)cc1 | inactive
81 | COc1ccccc1C(=O)N(Cc1ccc(C)o1)C1CCS(=O)(=O)C1 (centres undefined) | inactive
82 | Cc1cc2n(n1)C(c1cc(C(C)(C)C)c(O)cc1O)Nc1ccccc1-2 (centres undefined) | inactive
83 | CCc1ccccc1NS(=O)(=O)c1ccc2nc(-c3ccccc3)[nH]c2c1 | inactive
84 | CCc1cccc(NC(=O)CN(c2ccc(C)c(C)c2)S(=O)(=O)c2ccsc2C(=O)OC)c1 | inactive
85 | CC(CN1CCCCC1)c1ccccc1 (centres undefined) | 3.98 µM (active)
86 | COc1cccc(-n2c(=S)sc3c(=O)n(-c4ccccc4OC)c(SCC4OCCO4)nc32)c1 | inactive
87 | CCCCN=C1N/C(=C\c2ccco2)C(=O)N1c1ccccc1 | inactive
88 | Cc1cc(C)cc(-n2ccnc2SCC(=O)Nc2nc3ccccc3s2)c1 | inactive
89 | COc1ccc(NS(=O)(=O)c2cc3c4c(c2)CC(=O)N4CCC3)cc1Cl | inactive
90 | CCN(CC)CCC(c1cc(OC)c(OC)c(OC)c1)c1c(OC)cc(OC)c2c(-c3ccccc3)cc(=O)oc12 (centres undefined) | inactive
91 | CSc1ncccc1C(=O)Nc1ccc(C)cn1 | inactive
92 | Cn1c(-c2sc3cc(C(F)(F)F)cnc3c2-c2ccccc2)n[nH]c1=S | inactive
93 | Cc1ccc(-n2c(C)cc(C(=O)CN3C(=O)C(=O)N(C4CCCC4)C3=O)c2C)cc1 | 31.6 µM (active)
94 | CCN(CCCNC(=O)c1c(C)oc2ncn(CC(C)C)c(=O)c12)Cc1ccccc1 | inactive
95 | Cc1cccc(Nc2nc(C)nc(N)c2S(=O)(=O)c2ccccc2)c1 | inactive
96 | COc1ccc(Cn2ccn(CC(=O)Nc3cc(C)ccc3C)c(=O)c2=O)cc1 | inactive
97 | CCOc1cccc(NC(=O)c2ccc(F)c(S(=O)(=O)N(CC)c3cccc(C)c3)c2)c1 | inactive
98 | Cc1ccc(-c2cn3cc(C)ccc3n2)cc1 | inactive
99 | Fc1ccc(C(Nc2ccc(Cl)c(C(F)(F)F)c2)c2nnc(-c3ccccc3)o2)cc1 (centres undefined) | inactive
